In the library only some 2.3% were active in any assay of this set; here they are far more common.
M1 ag: human M1 muscarinic receptor agonists, primary screen, Fluo-8 calcium fluorescence, CHO-K1 cells, HTS. Muscarinic acetylcholine receptor M1 (Homo sapiens), P11229. CHO-K1 hM1, agonist mode; 0% DMSO, 100% acetylcholine EC100. activation, % at 3 µM. 0.33% of 360,000 active;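 active = activation above the run's mean compound activation plus 3 SD, cut at about 16% in these data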;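 note: peak over basal fluorescence ratio within a 140 s kinetic read after compound addition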
Target sequence (P11229 whole entry, looked up): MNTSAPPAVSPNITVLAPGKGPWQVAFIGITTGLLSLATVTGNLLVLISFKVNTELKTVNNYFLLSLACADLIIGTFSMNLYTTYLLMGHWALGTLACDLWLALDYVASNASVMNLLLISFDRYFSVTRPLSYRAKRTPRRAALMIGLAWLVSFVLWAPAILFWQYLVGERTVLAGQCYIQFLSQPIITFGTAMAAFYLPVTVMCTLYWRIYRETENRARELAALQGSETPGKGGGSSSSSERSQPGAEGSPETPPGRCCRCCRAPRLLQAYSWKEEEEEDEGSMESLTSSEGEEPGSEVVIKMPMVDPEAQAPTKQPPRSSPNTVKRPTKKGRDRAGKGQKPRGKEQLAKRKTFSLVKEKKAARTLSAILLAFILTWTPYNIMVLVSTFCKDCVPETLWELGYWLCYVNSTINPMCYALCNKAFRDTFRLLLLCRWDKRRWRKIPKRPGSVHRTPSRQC
CHO-K1 Ca antag: nonselective inhibitor or artifact in parental CHO-K1 cells; ATP-induced calcium, Fluo-8 fluorescence; inhibition, % at 3 µM; 0.6% of 360,000 active;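 active = inhibition above a per-plate cutoff, the plate's mean sample inhibition plus 3 SD, cut at about 24% in these data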;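 note: 0% = DMSO plus EC80 ATP and 100% = DMSO alone without ATP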
M1 antag: human M1 muscarinic receptor antagonists, primary screen, CHO-K1 cells, Fluo-8 calcium fluorescence, 1536-well. Muscarinic acetylcholine receptor M1 (Homo sapiens), P11229. CHO-K1 hM1, ACh EC80 antagonist. inhibition, % at 3 µM. 1.3% of 360,000 active. AID 588852, 2011;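 active = percent inhibition above its own plate's cutoff, namely the mean of that plate's compound wells plus 3 SD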;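 note: peak over basal fluorescence ratio during 140 s after agonist addition; 0% = ACh EC80 plus DMSO and 100% = DMSO alone without agonist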
CHO-K1 Ca ag: counter-screen for M1 agonists: effect in parental CHO-K1 cells; 0.48% of 360,000 active; AID 602248, 2012; Fluo-8 calcium fluorescence; scaled to maximal ATP response, vehicle zero; activation, % at 3 µM; in the data active = activation above about 15%;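 note: untransfected CHO-K1 host cells lacking M1 receptor as counterscreen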
M1 PAM parental: nonselective calcium activators in parental CHO-K1 cells, primary screen, counter-screen for M1 PAM project, cell-based, Fluo-8 calcium fluorescence, full deck, 1536-well | 0.02% of 360,000 active | ATP EC20; 0% at ATP EC20, 100% at ATP max | activation, % at 3 µM;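 active = activation above the run cutoff, the mean activation of all test compounds plus 3 SD, cut at about 40% in these data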;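 note: peak over basal fluorescence ratio in a 140 s read after ATP addition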
M1 PAM: human M1 muscarinic receptor positive allosteric modulators, primary screen, CHO-K1 cells, Fluo-8 calcium fluorescence, 1536-well; AID 588819, 2011; activation, % at 3 µM; CHO-K1 hM1, ACh EC20; 0% = ACh EC20, 100% = maximal ACh; Muscarinic acetylcholine receptor M1 (Homo sapiens), P11229; 0.088% of 360,000 active; in the data active = activation above about 19%, passing the limit was not always enough
* hit, by the source's call.

SMILES | M1 ag | CHO-K1 Ca antag | M1 antag | CHO-K1 Ca ag | M1 PAM parental | M1 PAM
CC1CCN(c2ccc(C(=O)O)cc2NS(=O)(=O)c2ccc(Br)cc2)CC1 | -6 | -7 | -7 | -1 | 12 | 4
C/C(=N/NC(=O)CNC(=O)c1ccc2c(c1)OCO2)c1ccc2c(c1)CCCC2 | -3 | 25* | 4 | -1 | -17 | 8
C=CCNC(=S)NNC(=O)c1cccn(Cc2cccc(Cl)c2)c1=O | -6 | -3 | 21* | 0 | 9 | -21
CCCc1cnc(Nc2nc(C(N)Cc3ccc(C(F)(F)F)cc3)cs2)nc1 (centres undefined) | 18* | 12 | 14 | 10 | 18 | 4
CCOC(=O)c1[nH]c2ccc(OC)cc2c1NC(=O)CN1CCC2(CC1)OCCO2 | -1 | -3 | -3 | 1 | 5 | 5
C[C@@H]1CN([C@@H](C)CO)C(=O)CCCn2cc(nn2)CO[C@H]1CN(C)S(=O)(=O)c1cn(C)cn1 | -2 | -6 | -8 | 0 | 2 | 2
O=C1COc2ccc(S(=O)(=O)CCC(=O)NC3CCCCC3)cc2N1 | -4 | 1 | -12 | 0 | -13 | 10
NS(=O)(=O)c1ccc(NC(=O)/C=C/c2cn(-c3ccccc3)nc2-c2cccc(Cl)c2)cc1 | -5 | -4 | -12 | 0 | -5 | 10
O=C(Nc1ccnn1C1CCN(C2CCC2)CC1)c1ccccc1Cl | -5 | 46* | -15 | 1 | 9 | 8
Cc1ccc2oc(C(=O)NCc3ccccc3)cc(=O)c2c1 | 0 | 3 | 0 | 6 | -11 | 2
Cc1ccc(C)c2sc(NC(=O)c3nc4ccccc4s3)nc12 | -5 | -15 | -8 | 1 | 17 | -1
c1ccc(CCNc2ncnc3ccccc23)cc1 | -4 | 32* | 24 | 10 | -3 | -12
CC(NC(=O)c1ccco1)C(c1cccs1)N1CCN(c2ccc(F)cc2)CC1 (centres undefined) | -9 | -5 | 51* | 3 | 14 | -18
Cc1cc(C(=O)CN2C(=O)C(=O)N(CC(C)C)C2=O)c(C)n1C1CC1 | -3 | -12 | 2 | 4 | 7 | -5
COc1cccc(C(=O)NC(=S)Nc2ccc(N3CCCC3)cc2)c1 | -5 | -12 | 11 | 0 | 11 | -5
O=C(Nc1ccc(C(=O)NCCCN2CCCCC2)cc1)C1=CSCCO1 | -1 | 2 | 17 | 6 | -11 | -6
Cc1ccc(C)c(OCC(=O)OCc2csc(CC(=O)Nc3ccccc3C)n2)c1 | -6 | -20 | -11 | 2 | 20 | 1
CCCCCCCCCCCCCCCC[N+](C)(C)CCl | -7 | -13 | 43* | 0 | 18 | -21
CCn1c(SCC(=O)N/N=C/c2ccc(C)o2)nnc1-c1ccccc1 | -5 | 28* | 8 | -1 | -7 | -6
CCCCn1c(N)c(N(CC)C(=O)C2=COCCO2)c(=O)[nH]c1=O | -2 | 8 | 3 | 1 | -20 | -1
CCCCC(CCC(=O)NNC(=O)Cc1ccccc1)C(=O)O (centres undefined) | -1 | -4 | 0 | 0 | -1 | 7
Cc1ccc(NS(=O)(=O)c2ccc(C(=O)N3CCCC(C(F)(F)F)C3)cc2)cc1 (centres undefined) | 45* | 9 | 17 | 39* | -10 | -6
COc1ccc(CN2CCN(Cc3cccc(Oc4ccccc4)c3)CC2)c(OC)c1OC | -5 | 9 | 44* | 10 | -6 | -26
CCC(=O)c1cc(Br)ccc1OCC(=O)N1CCN(S(=O)(=O)c2ccccc2)CC1 | -5 | -10 | -2 | 1 | -15 | -2
Cc1cc(-n2cccn2)ccc1CN1CCN(C2CCCC2)C(CCO)C1 (centres undefined) | -4 | 6 | 100* | 0 | -13 | -20
SMILES | M1 ag | CHO-K1 Ca antag | M1 antag | CHO-K1 Ca ag | M1 PAM parental | M1 PAM
Cc1cc(C(=O)NCc2ccc3c(c2)OCO3)ccc1[N+](=O)[O-] | 4 | -12 | -2 | 23* | 8 | 4
O=S(=O)(/N=S1/CC=CCN1S(=O)(=O)c1ccccc1)c1ccccc1 (centres undefined) | 21* | 10 | -11 | 12 | 5 | 12
CC(=O)c1ccc(NC(=O)c2ccc(S(=O)(=O)N3CCCC3)cc2)cc1 | -7 | 20 | 13 | 1 | -13 | -10
COc1ccccc1C(=O)Nc1nc(-c2ccc(S(=O)(=O)N3CCOCC3)cc2)cs1 | 5 | 21 | 57* | 9 | -32 | -18
COC(=O)c1cc(C)c(C)cc1NC1OC(CO)C(O)C1O (centres undefined) | -2 | -1 | -28 | -1 | 1 | 19
Fc1ccc(-c2cnc3n2CCCCC3)cc1 | -8 | 14 | 39* | 1 | -11 | -19
COc1cccc(C(c2nnnn2C2CCCC2)N2CCN(C/C=C/c3ccccc3)CC2)c1OC (centres undefined) | -6 | -15 | 54* | 0 | 16 | -25
Cc1cc(=O)oc2c(CN3CCCC3)c(O)c(Cl)cc12 | -4 | -5 | -6 | 0 | 1 | 6
Nc1c(C(=O)C2CC2)sc2nc(-c3ccccc3)cc(C(F)(F)F)c12 | 3 | 75* | -8 | 109* | -1 | 11
CCCNC(=O)C1(C)CCN(Cc2ccc(Oc3ccccc3)cc2)C1 (centres undefined) | -6 | -9 | 14 | 3 | 9 | -20
CC(C)NC(=O)CN1CCN(Cc2nc(C(c3ccccc3)c3ccccc3)no2)CC1 | -5 | -11 | 52* | 3 | 17 | -28
Cc1ccnc2nc(C(=O)OCC(=O)N(CC(C)C)C3CCS(=O)(=O)C3)nn12 (centres undefined) | -3 | -13 | -6 | 1 | 16 | 3
Cc1cc(C)cc(S(=O)(=O)c2cn(C)c3cc(N4CCN(C)CC4)c(F)cc3c2=O)c1 | -2 | -11 | -3 | 0 | -2 | 6
COc1ccccc1/C=C/CN1CCCC(CO)(Cc2cccc(Cl)c2)C1 (centres undefined) | 0 | 12 | 56* | 3 | -16 | -17
CN(C(=O)c1ccc(NC(=O)Cc2ccc(NC(=O)C3CCCN(C(=O)C4CC4)C3)cc2)cc1)C1CC1 (centres undefined) | 0 | -12 | -3 | 0 | 19 | 6
O=C(NCc1ccncc1)C(=O)NCc1ccncc1 | 1 | -8 | -11 | 0 | -9 | 11
Cc1cccnc1NC(=O)c1cccc(NC(=O)CC2SC(N3CCCCC3)=NC2=O)c1 (centres undefined) | -3 | 11 | -7 | -1 | 1 | 9
Cn1c2ccccc2c2n[nH]c(=S)nc21 | -4 | 7 | -7 | 15* | 12 | 8
CCN1CCC(N2CCN(c3ccccc3OC)CC2)CC1 | -2 | -10 | 6 | 1 | 14 | -1

Bioassay records deposited in PubChem BioAssay by The Scripps Research Institute Molecular Screening Center.
